Laboratory results as given in PubChem BioAssay AID588719 (Southern Research Specialized Biocontainment Screening …, 2011).
About 920 (61%) of roughly 1,500 compounds were called active. No rule for the calls is given here. So high a share suggests a set chosen from earlier hits. The list shows a part of the results. Entries that show only a call come without a potency. Potency and affinity values are given separately.

Assay: Vero 76 cell cytotoxicity, dose response, cytotoxicity control for VEEV inhibitor project (AID 588719)
Conditions: Vero 76 cells viability, cytotoxicity counter-screen; series mostly up to 25 µM

Row | Compound | outcome
1 | O=C(/C=C/c1cccc([N+](=O)[O-])c1)c1ccc2c(c1)OCCO2 | inactive
2 | CN1C/C(=C/c2ccsc2)C(=O)/C(=C/c2ccsc2)C1 | inactive
3 | O=C(CC(=O)N/N=C/c1ccc(F)cc1)N/N=C/c1ccc(F)cc1 | inactive
4 | O=C(CSC1CN(C(c2ccccc2)c2ccccc2)C1)N/N=C/c1ccc(Cl)cc1Cl | inactive
5 | NC(=S)NN=C(c1ccc(F)cc1)C1CC1 | inactive
6 | CCCCCCCCCCCCCCCC(O)C(N)CO (centres undefined) | inactive
7 | CN1CCN(C(=O)CCN2C(=O)/C(=C\c3ccc(Cl)cc3Cl)SC2=S)CC1 | inactive
8 | O=C(N1CCOCC1)N1c2ccccc2Sc2ccccc21 | inactive
9 | NC(=O)c1nsc(C(=O)N(c2ccccc2F)C(C(=O)NCc2ccccc2)c2ccc(O)cc2)c1N (centres undefined) | inactive
10 | COC(=O)c1cc2c(N)c(C(=O)c3ccc(Cl)cc3)sc2nc1C(OC)OC | inactive
11 | COc1cc2cc(C(=O)N3CC(COS(C)(=O)=O)c4ccc(O)cc43)[nH]c2c(OC)c1OC (centres undefined) | inactive
12 | COC(=O)c1ccc(/C=C2/SC(=S)N(CCC(=O)N3CCOCC3)C2=O)cc1 | inactive
13 | O=C(O)c1ccccc1Nc1ccc(OC(F)F)cc1 | inactive
14 | Cc1cc(-c2ccccc2)nc(N2CCN(c3ccccn3)CC2)n1 | inactive
15 | COc1cc2[nH]c3c(N4CCN(c5ccccn5)CC4)ncnc3c2cc1OC | inactive
16 | Cc1nc2ccccc2nc(C)c1=NOCc1cccc(F)c1 | inactive
17 | Cc1ccc2oc(C(F)(F)C(F)F)cc(=O)c2c1 | inactive
18 | O=C(OCc1cn([C@@H]2C[C@H](c3ccc(Cl)cc3)N(C(=O)c3cccs3)C[C@H]2O)nn1)c1ccccc1 | inactive
19 | COCCNCC(=O)NC12CC3CC(CC(C3)C1)C2 | inactive
20 | CC(OCCN(C)C)C(=O)C12CC3CC(CC(C3)C1)C2 (centres undefined) | inactive
21 | Cc1ncc([N+](=O)[O-])n1CC(=O)NCCc1ccccc1 | inactive
22 | CC1N(C)c2cc(NC(=O)c3ccco3)c(P(=O)(Nc3ccc([N+](=O)[O-])cc3)N3CCOCC3)cc2C1(C)C (centres undefined) | inactive
23 | CCC(NC(=O)CCCc1ccccc1)c1ccccc1 (centres undefined) | inactive
24 | CCOc1ccc2nc3cc(NCc4ccc(OC)cc4)ccc3c(N)c2c1 | inactive
25 | Cc1ccc(NC(=O)C2CCCN2C(=O)OC(C)(C)C)cc1C (centres undefined) | inactive
26 | COc1ccccc1C=NN=C1c2ccccc2-c2ccccc21 | inactive
27 | COc1cccc(-c2ccc(NC(=O)C3CCCN(Cc4cnn(C)c4)C3)cc2)c1 (centres undefined) | inactive
28 | COc1cccc(-c2ccc(NC(=O)C3CCCN(Cc4cnn(C)c4C)C3)cc2)c1 (centres undefined) | inactive
29 | O=C1C2CCCN2C(c2ccc(F)cc2)N1c1ccc(Cl)cc1 (centres undefined) | inactive
